Assay outcomes as filed in PubChem BioAssay.
M1 antag = human M1 muscarinic receptor antagonists, primary screen, CHO-K1 cells, Fluo-8 calcium fluorescence, 1536-well; AID 588852, 2011; Muscarinic acetylcholine receptor M1 (Homo sapiens), P11229; 360,000 tested, 1.3% active; inhibition, % at 3 µM; CHO-K1 hM1, ACh EC80 antagonist;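 active means percent inhibition above its own plate's cutoff, namely the mean of that plate's compound wells plus 3 SD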;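 further: peak over basal fluorescence ratio during 140 s after agonist addition; 0% = ACh EC80 plus DMSO and 100% = DMSO alone without agonist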
Target sequence (P11229 whole entry, looked up): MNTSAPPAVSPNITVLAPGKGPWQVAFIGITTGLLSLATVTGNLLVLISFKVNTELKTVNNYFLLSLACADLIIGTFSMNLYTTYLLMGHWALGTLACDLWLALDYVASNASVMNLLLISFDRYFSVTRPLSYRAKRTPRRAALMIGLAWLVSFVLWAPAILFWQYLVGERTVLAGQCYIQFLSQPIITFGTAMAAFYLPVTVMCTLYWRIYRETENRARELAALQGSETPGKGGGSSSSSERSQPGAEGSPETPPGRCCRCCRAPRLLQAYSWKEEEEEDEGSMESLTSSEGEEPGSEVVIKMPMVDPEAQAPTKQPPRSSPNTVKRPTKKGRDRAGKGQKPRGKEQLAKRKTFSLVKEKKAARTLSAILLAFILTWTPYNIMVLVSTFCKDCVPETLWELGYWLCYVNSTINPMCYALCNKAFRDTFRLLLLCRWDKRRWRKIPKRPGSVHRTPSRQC
M1 PAM = human M1 muscarinic receptor positive allosteric modulators, primary screen, CHO-K1 cells, Fluo-8 calcium fluorescence, 1536-well | 360,000 tested, 0.088% active | CHO-K1 hM1, ACh EC20; 0% = ACh EC20, 100% = maximal ACh | activation, % at 3 µM; in the data active means activation above about 19%, passing the limit was not always enough
M1 ag = human M1 muscarinic receptor agonists, primary screen, Fluo-8 calcium fluorescence, CHO-K1 cells, HTS. 360,000 tested, 0.33% active. activation, % at 3 µM. Muscarinic acetylcholine receptor M1 (Homo sapiens), P11229. CHO-K1 hM1, agonist mode; 0% DMSO, 100% acetylcholine EC100;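 active means activation above the run's mean compound activation plus 3 SD, cut at about 16% in these data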;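 further: peak over basal fluorescence ratio within a 140 s kinetic read after compound addition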
M1 ag parental = counter-screen for M1 agonists: effect in parental CHO-K1 cells | Fluo-8 calcium fluorescence; scaled to maximal ATP response, vehicle zero | activation, % at 3 µM | 360,000 tested, 0.48% active | AID 602248, 2012; in the data active means activation above about 15%;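 further: untransfected CHO-K1 host cells lacking M1 receptor as counterscreen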
CHO-K1 Ca antag = nonselective inhibitor or artifact in parental CHO-K1 cells; ATP-induced calcium, Fluo-8 fluorescence; inhibition, % at 3 µM; 360,000 tested, 0.6% active;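 active means inhibition above a per-plate cutoff, the plate's mean sample inhibition plus 3 SD, cut at about 24% in these data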;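 further: 0% = DMSO plus EC80 ATP and 100% = DMSO alone without ATP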
M1 PAM parental = nonselective calcium activators in parental CHO-K1 cells, primary screen, counter-screen for M1 PAM project, cell-based, Fluo-8 calcium fluorescence, full deck, 1536-well | AID 602247, 2012 | activation, % at 3 µM | 360,000 tested, 0.02% active | ATP EC20; 0% at ATP EC20, 100% at ATP max;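 active means activation above the run cutoff, the mean activation of all test compounds plus 3 SD, cut at about 40% in these data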;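 further: peak over basal fluorescence ratio in a 140 s read after ATP addition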
Active calls of the source: *; x = not tested or not shown. Shown are actives, neighbours in structure and some others; about 2.4% of the full set was active somewhere.

SMILES	M1 antag	M1 PAM	M1 ag	M1 ag parental	CHO-K1 Ca antag	M1 PAM parental
COC(C(=O)Nc1ccc(F)cc1)c1ccccc1 (stereo not drawn)	-6	7	1	0	15	-2
O=C(C1CCN(c2nnc(-n3cccc3)s2)CC1)N1CCN(c2cccc(C(F)(F)F)c2)CC1	40*	-22	-3	1	4	1
CC[n+]1c(-c2ccc(C)cc2)csc1Nc1c(C)n(C)n(-c2ccccc2)c1=O	35*	-26	-8	2	-1	10
CC(=O)c1ccccc1OCCCCN1CCCCC1	59*	-26	-9	2	-13	25
CCNC(=O)NC1c2ccccc2CSc2ccccc21 (stereo not drawn)	16	-1	-7	0	-7	12
CC(O)(C#CCN1CCOCC1)c1ccccc1 (stereo not drawn)	-10	-5	-1	0	-3	1
O=C(CCn1cccc1)NCc1ccc2c(c1)OCO2	0	5	1	0	27*	-5
O=S(=O)(N1CCOCC1)N1CCOCC1	-16	12	-4	0	1	5
O=C(C1CCN(S(=O)(=O)c2cccc3nsnc23)CC1)N1CC=C(c2ccccc2)CC1	14	-8	0	4	9	-8
CS(=O)(=O)Nc1cccc(NC(=O)c2cccc3c(-c4cccc(C(N)=O)c4)coc23)c1	31*	-13	-2	4	-3	7
CC1CCN(S(=O)(=O)c2ccc(NC(=O)CCNC(=O)c3ccc(Cl)cc3)cc2)CC1	6	-1	-3	0	-1	-5
NC(=O)C1CN(C(=O)c2cccc(S(=O)(=O)N3CCc4ccccc43)c2)c2ccccc2O1 (stereo not drawn)	-8	13	0	2	2	-11
COc1ccc(NC(=O)C(Cl)=C(Cl)Cl)cn1	-2	8	-7	0	-9	18
CCOC(=O)C1=CCN(S(=O)(=O)c2ccccc2Br)C1c1cccc(C)c1 (stereo not drawn)	7	-8	-10	1	3	10
O=C1CCCN1c1ccc(S(=O)(=O)N2CCCCC2)cc1	-6	0	-11	3	-7	9
Cc1cccc(C)c1NC(=O)COC(=O)c1c2c(nc3ccccc13)/C(=C\c1ccc3c(c1)OCO3)CCC2	32	-16	42*	41*	28*	-3
Cc1ccc(NC(=S)NC(=O)Cc2ccccc2)c(O)c1	-4	6	18*	6	-3	12
CCOC(=O)N1CCN(C(=O)CSCc2ccc(C)cc2)CC1	18	-1	0	0	26*	-8
Cc1ccc(NC(=O)c2ccccc2NS(=O)(=O)c2ccc(Cl)s2)cc1	17	-1	-2	10	25*	5
Cc1ccc(NC(=O)C2CCN(S(=O)(=O)c3cc([N+](=O)[O-])ccc3Cl)CC2)nc1	42*	-19	-2	14	16	-15
CC(C)c1nnc(NC(=O)C2c3ccccc3Oc3ccccc32)s1	45*	-19	1	2	-5	17
CC1(c2nnnn2-c2ccc3c(c2)OCCO3)CCC(=O)N1Cc1cccnc1 (stereo not drawn)	x	x	x	0	2	6
S=c1[nH]nc(-c2ccncc2)n1/N=C/C=C/c1ccccc1	-12	14	3	1	-9	15
COc1ccc(C(=O)NC(C)Cc2c[nH]c3ccccc23)cc1 (stereo not drawn)	-10	7	-2	2	-2	11
Cc1ccc(S(=O)(=O)Nc2c(C)cc(C)nc2Cl)cc1	-6	4	-4	2	-8	16
SMILES	M1 antag	M1 PAM	M1 ag	M1 ag parental	CHO-K1 Ca antag	M1 PAM parental
C=CCOc1ccc(/C=C/C(=O)N2CCCN(S(=O)(=O)c3c(C)noc3C)CC2)cc1	21	-5	-3	0	12	-11
COc1ccc(-c2[nH]ncc2-c2cscn2)c(O)c1	-9	13	-6	0	-10	15
CN(C)S(=O)(=O)N1CCN(c2ccccc2)CC1	-35	30*	8	0	-14	-11
Cc1nnsc1C(=O)NC(C)c1ccccc1 (stereo not drawn)	-17	5	4	21*	2	1
CN1CCCC(CC2Oc3ccccc3Sc3ccccc32)C1 (stereo not drawn)	99*	-24	-9	2	-4	4
O=C(CCC1CCCN(C2C3CC4CC(C3)CC2C4)C1)NCc1ccc(F)c(F)c1 (stereo not drawn)	43*	-18	-5	0	-5	12
CCOC(=O)c1[nH]c2ccc(Br)cc2c1NC(=O)CCN1CCC(C)CC1	32*	-14	-2	2	-13	24
O=C(Cc1ccccn1)c1ccc(F)cc1	3	3	-3	0	-6	4
C=CCNC(=O)CN1C(=O)NC(C)(c2ccc(OC)cc2)C1=O (stereo not drawn)	-2	-1	0	1	-3	-14
CN(C)c1ccc(-c2nn3c(C4CCCCC4)nnc3s2)cc1	0	4	-6	0	30*	-7
CN1CCCCC1CCN1c2ccccc2Sc2ccc(S(C)=O)cc21 (stereo not drawn)	99*	-25	-8	0	-10	21
Cc1ccc(S(=O)(=O)NN=C(c2ccccc2)c2cccs2)cc1	-10	4	-9	0	-14	16
COc1ccccc1NC(=S)N(Cc1ccccn1)Cc1ccccc1Cl	-15	7	-5	7	36*	5
COc1ccccc1-c1nnc(Nc2nc3c(OC)cccc3s2)o1	-2	13	-3	1	-1	18
FC(F)Sc1ccc(NC(=S)N2CCN(c3ccccn3)CC2)cc1	22*	-18	-5	14	18	-16
Cc1nn(-c2ccccc2)c(Cl)c1/C=N/O	7	-1	-7	0	10	5
